# According to PubChem BioAssay:
# Calls of active or inactive are those of the source. Unless noted, no rule for the calls is given here.
# Assays:
# [1] = system: Wnt5a (protein binding on small-molecule microarray); assay: Wnt5a binders on small-molecule microarray, primary screen, biophysical, 635/667 nm fluorescence (AID 1142); settings: 635 nm fluorescence, higher = more signal;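 also: fluorescence read at 667 nm with signal to noise per printed feature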
# [2] = cell viability in Huh7 cells, primary screen, cytotoxicity control for HCV replication inhibitor project, CellTiter-Glo luminescence, basal, 48 h (AID 1143); settings: Huh7 HCV replicon, higher = more signal, called active from +8 up or from −8 down;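 also: Huh7 hepatoma cells carrying a hepatitis C replication reporter with no stimulus; test concentration not given here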
# [3] = P. aeruginosa biofilm formation inhibitors, primary screen, PAO1 strain, BacTiter-Glo luminescence, LB-PBS (AID 1144); settings: 12 h, higher = more signal
# [4] = CREB reporter modulators without forskolin, primary screen, cell-based, PC12, CRE-LacZ reporter, unstimulated (AID 1145); settings: no forskolin, luminescence, 4.5 h, higher = more signal, called active from +8 up or from −8 down
# [5] = CREB reporter modulators under forskolin, primary screen, cell-based, PC12, CRE-LacZ reporter, forskolin-stimulated (AID 1146); settings: luminescence, 4.5 h, higher = more signal, called active from +8 up or from −8 down;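 also: PC12 cells with 6xCRE LacZ reporter stimulated by forskolin 10 µM; beta-galactosidase reporter signal reflecting CREB driven transcription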
# [6] = target: Streptavidin (Streptomyces avidinii) (UniProt P22629); assay: streptavidin binders on small-molecule microarray, primary screen, artefact control for SMM compound annotation, biophysical, 635/667 nm fluorescence (AID 1147); settings: streptavidin binding, higher = more signal;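 also: signal reflects streptavidin binding to arrayed compounds as a control protein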
# [7] = small-molecule binders of probe aInhba, primary screen, biochemical, small-molecule microarray, 635/667 nm fluorescence (AID 1148); settings: higher = more signal;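 also: score merges 667nm spot fluorescence with signal-to-noise for antibody binding to printed compounds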
# Torsin-1A (Homo sapiens) [8] = target: Torsin-1A (Homo sapiens) (UniProt O14656); assay: torsin A binders from cell lysate, primary screen, small-molecule microarray, wild-type, 635/667 nm (AID 1149); settings: COS7 hTOR1A-WT lysate, 635 nm fluorescence, higher = more signal
# Torsin-1A (Homo sapiens) [9] = target: Torsin-1A (Homo sapiens) (UniProt O14656); assay: small-molecule binders of mutant TOR1A in lysate, primary screen, cell lysate, small-molecule microarray, COS7 lysate, 635/667 nm fluorescence (AID 1150); settings: COS7 hTOR1A mutant lysate, 635 nm fluorescence, higher = more signal;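 also: score pools 667 nm emission and signal to noise measuring lysate protein binding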
# [10] = system: Sonic hedgehog protein (Shh); assay: small-molecule binders of Shh protein, primary screen, biochemical, small-molecule microarray, 635/667 nm fluorescence (AID 1151); settings: small-molecule microarray binding, 635 nm fluorescence; higher = more signal;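 also: Shh protein binding to compounds spotted on small-molecule microarray slides; score combines spot fluorescence intensity with signal-to-noise across triplicate slides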
# [11] = E. coli DRC41 culture turbidity changes, primary screen, E. coli filamentation inducer project, strain DRC41, OD650, 48 h (AID 1152);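 also: E. coli MC1000 strain DRC41 lacking acrAB efflux pump and sulA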; settings: E. coli DRC41 (acrAB sulA), higher = more signal, called active from +8 up or from −8 down
# [12] = small-molecule binders of probe aLefty1, primary screen, biochemical, small-molecule microarray, 635/667 nm fluorescence (AID 1153); settings: higher = more signal;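 also: score merges spot fluorescence with signal-to-noise ratio from the scanned slide images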
# [13] = PSAC antagonists in infected red cells, primary screen, cell-based, P. falciparum Indochina, OD700, 1 h (AID 1154); settings: P. falciparum Indochina infected RBC osmotic lysis, higher = more signal, called active from +8 up or from −8 down
# [14] = PSAC antagonists in infected red cells, primary screen, cell-based, P. falciparum Indochina, OD700, 2 h (AID 1155);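 also: lysis reports solute entry through the parasite surface anion channel PSAC; channel blockers reduce lysis of infected cells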; settings: P. falciparum Indochina infected erythrocytes, osmotic lysis OD700; higher = more signal, called active from +8 up or from −8 down
# [15] = osmotic lysis modulators in infected erythrocytes, primary screen, PSAC antagonist project, cell-based, P. falciparum Indochina, OD700, 3 h (AID 1156); settings: higher = more signal, called active from +8 up or from −8 down
# [16] = PSAC antagonists in infected red cells, primary screen, cell-based, P. falciparum Indochina, OD700, 18 h (AID 1157); settings: P. falciparum Indochina infected erythrocytes, osmotic lysis OD700, 18 h; higher = more signal, called active from +8 up or from −8 down
# [17] = modulators of S6 phosphorylation in cells, primary screen, cell-based, A549, cytoblot, luminescence, serum-stimulated (AID 1158); settings: A549 phospho-S6 cytoblot, 5 h, higher = more signal;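 also: serum-stimulated A549 lung adenocarcinoma cells; signal is phosphorylated S6 detected by cytoblot immunostaining with HRP secondary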
# [18] = target: NADPH oxidase 2 (Homo sapiens) (UniProt P04839); assay: NOX2-dependent H2O2 signal modulators, primary screen, NOX inhibitor project, cell-based, HEK293-NOX2, PMA-stimulated, Amplex Red fluorescence (AID 1159); settings: 45 min, higher = more signal, called active from +8 up or from −8 down; also: test concentration not given here
# [19] = target: NADPH oxidase 4 (Homo sapiens) (UniProt Q9NPH5); assay: NOX4-dependent H2O2 signal modulators, primary screen, NOX inhibitor project, cell-based, HEK293-NOX4, tetracycline-induced, Amplex Red fluorescence (AID 1160); settings: 45 min, higher = more signal, called active from +8 up or from −8 down
# [20] = target: NADPH oxidase 5 (Homo sapiens) (UniProt Q96PH1); assay: NOX5-dependent H2O2 signal modulators, primary screen, NOX inhibitor project, cell-based, HEK293-NOX5, Amplex Red fluorescence (AID 1161); settings: HEK293-NOX5, ionomycin, 45 min, higher = more signal
# Sequence of NADPH oxidase 5 (Homo sapiens) (Q96PH1 whole entry, looked up): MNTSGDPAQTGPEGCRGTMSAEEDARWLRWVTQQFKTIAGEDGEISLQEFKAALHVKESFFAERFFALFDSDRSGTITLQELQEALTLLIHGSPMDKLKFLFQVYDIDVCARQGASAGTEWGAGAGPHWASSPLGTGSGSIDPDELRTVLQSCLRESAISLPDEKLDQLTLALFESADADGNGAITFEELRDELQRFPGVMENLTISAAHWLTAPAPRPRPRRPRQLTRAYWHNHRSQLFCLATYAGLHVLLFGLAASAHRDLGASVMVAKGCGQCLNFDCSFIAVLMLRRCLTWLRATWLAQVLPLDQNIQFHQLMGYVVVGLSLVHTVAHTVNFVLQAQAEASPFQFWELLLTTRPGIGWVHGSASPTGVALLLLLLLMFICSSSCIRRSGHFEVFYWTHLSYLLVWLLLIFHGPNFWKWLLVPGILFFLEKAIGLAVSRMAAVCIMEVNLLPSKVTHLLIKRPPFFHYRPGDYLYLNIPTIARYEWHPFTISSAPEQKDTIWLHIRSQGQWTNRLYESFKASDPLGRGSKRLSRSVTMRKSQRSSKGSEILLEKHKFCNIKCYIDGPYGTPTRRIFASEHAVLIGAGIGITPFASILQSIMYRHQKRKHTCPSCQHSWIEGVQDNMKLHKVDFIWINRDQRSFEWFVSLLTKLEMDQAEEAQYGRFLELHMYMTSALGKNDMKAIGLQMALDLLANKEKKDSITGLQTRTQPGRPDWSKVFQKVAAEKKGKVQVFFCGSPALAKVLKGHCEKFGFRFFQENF
# Sequence of NADPH oxidase 4 (Homo sapiens) (Q9NPH5 whole entry, looked up): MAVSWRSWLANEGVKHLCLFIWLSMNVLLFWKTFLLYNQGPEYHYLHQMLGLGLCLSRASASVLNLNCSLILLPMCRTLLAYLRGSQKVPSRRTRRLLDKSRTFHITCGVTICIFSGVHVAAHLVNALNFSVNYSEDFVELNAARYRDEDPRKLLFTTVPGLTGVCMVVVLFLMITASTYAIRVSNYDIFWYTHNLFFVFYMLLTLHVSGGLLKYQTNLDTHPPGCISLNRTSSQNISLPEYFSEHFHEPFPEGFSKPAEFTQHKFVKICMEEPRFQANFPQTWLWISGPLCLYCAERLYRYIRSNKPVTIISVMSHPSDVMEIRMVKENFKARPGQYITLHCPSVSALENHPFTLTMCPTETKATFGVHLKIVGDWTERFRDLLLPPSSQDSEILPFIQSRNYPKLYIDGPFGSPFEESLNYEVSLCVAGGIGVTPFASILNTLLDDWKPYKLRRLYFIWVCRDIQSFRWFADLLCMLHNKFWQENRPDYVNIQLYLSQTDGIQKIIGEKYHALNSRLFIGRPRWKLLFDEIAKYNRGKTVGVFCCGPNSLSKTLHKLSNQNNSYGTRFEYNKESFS
# Sequence of Torsin-1A (Homo sapiens) (O14656 whole entry, looked up): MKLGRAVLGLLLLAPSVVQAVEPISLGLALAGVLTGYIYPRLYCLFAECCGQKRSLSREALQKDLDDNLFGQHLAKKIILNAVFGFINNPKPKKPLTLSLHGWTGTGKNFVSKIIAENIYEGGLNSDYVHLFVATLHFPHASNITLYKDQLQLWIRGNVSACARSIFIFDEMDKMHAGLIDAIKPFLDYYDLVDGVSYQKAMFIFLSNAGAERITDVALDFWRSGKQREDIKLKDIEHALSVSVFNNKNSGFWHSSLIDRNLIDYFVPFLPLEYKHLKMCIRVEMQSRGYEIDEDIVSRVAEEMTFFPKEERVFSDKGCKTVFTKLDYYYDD
# Sequence of NADPH oxidase 2 (Homo sapiens) (P04839 whole entry, looked up): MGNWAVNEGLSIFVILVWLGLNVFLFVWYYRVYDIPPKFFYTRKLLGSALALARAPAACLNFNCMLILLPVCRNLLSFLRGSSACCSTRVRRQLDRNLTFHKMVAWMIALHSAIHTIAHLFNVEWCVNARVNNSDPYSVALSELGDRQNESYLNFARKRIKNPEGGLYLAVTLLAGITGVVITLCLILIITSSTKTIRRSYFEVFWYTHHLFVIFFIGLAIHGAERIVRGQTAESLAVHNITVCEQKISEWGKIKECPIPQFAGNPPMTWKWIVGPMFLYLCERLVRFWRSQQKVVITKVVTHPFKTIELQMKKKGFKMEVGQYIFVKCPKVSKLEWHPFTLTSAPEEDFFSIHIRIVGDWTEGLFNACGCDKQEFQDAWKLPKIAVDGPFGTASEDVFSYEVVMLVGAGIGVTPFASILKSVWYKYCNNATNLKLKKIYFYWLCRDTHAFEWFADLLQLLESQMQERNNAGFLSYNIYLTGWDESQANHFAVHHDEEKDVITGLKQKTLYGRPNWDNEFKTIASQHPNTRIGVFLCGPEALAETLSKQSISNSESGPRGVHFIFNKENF
# Sequence of Streptavidin (Streptomyces avidinii) (P22629 whole entry, looked up): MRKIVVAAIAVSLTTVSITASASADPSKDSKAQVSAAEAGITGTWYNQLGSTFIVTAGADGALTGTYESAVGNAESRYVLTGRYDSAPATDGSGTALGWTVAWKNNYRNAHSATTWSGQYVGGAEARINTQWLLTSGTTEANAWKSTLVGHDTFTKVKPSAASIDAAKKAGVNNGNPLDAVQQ
Structure (SMILES),composite z-score [1],z-score [2],z-score [3],z-score [4],z-score [5],composite z-score [6],composite z-score [7],composite z-score (Torsin-1A (Homo sapiens) [8]),composite z-score (Torsin-1A (Homo sapiens) [9]),composite z-score [10],z-score [11],composite z-score [12],z-score [13],z-score [14],z-score [15],z-score [16],z-score [17],z-score [18],z-score [19],z-score [20]
COc1ccc(C(=O)Nc2ccc(CN3C(=O)[C@@]4(O[C@@H](CCn5cc([C@H](O)c6ccccc6)nn5)[C@H]([Si](C)(C)c5ccc(OC)cc5)[C@H]4C)c4ccccc43)cc2)cc1,-0.0152,-3.46 (inactive),-0.576 (inactive),2.4 (inactive),-1.04 (inactive),0.865,-0.0405,0.253,0.163,1.51,-0.203 (inactive),0.191,19.8 (active),5.6 (inactive),2.08 (inactive),1.43 (inactive),0.134,0.295 (inactive),0.709 (inactive),2.2
O=C1C2C=CC(C(O)C(c3ccccc3)c3ccccc3)N(n3cnnc3)C2C(=O)N1Cc1ccccc1 (stereo not given),0.159,-0.0706 (inactive),0.738 (inactive),0.182 (inactive),0.202 (inactive),1.12,0.057,0.0613,0.142,-0.0479,-1.48 (inactive),0.169,2.36 (inactive),1.26 (inactive),-0.218 (inactive),0.949 (inactive),-0.429,0.67 (inactive),-2.83 (inactive),-0.766
Cc1ccc(S[C@]2(C(=O)NCCN3CCOCC3)CC(=O)N(Cc3ccccc3Cl)[C@@H]2c2ccc(CO)cc2)cc1,-0.0036,-2.93 (inactive),-1.98 (inactive),0.441 (inactive),1.1 (inactive),-0.625,-0.255,-2.16,0.269,-0.143,0.59 (inactive),0.0402,2.62 (inactive),0.43 (inactive),1.94 (inactive),0.524 (inactive),0.413,-2.29 (inactive),-1.85 (inactive),-2.89
C=CCC(OC(C)=O)[C@@H]1[C@@H](N(Cc2ccc(-c3ccccc3)cc2)C(=O)Cc2ccc(F)cc2)c2cc(OCCCO)ccc2N1C(=O)c1ccc(-c2ccccc2)cc1 (stereo not given in full),-0.163,-1.13 (inactive),-0.757 (inactive),-1.23 (inactive),-0.0988 (inactive),0.711,-0.157,-0.628,-0.222,0.249,2.08 (inactive),-0.0193,0.66 (inactive),-0.221 (inactive),-0.567 (inactive),-0.154 (inactive),1.26,-1.49 (inactive),0.414 (inactive),0.263
